# Screening results (PubChem BioAssay)
# CHO-K1 Ca ag: counter-screen for M1 agonists: effect in parental CHO-K1 cells; AID 602248; Fluo-8 calcium fluorescence; scaled to maximal ATP response, vehicle zero; activation, % at 3 µM; 360,000 compounds, 0.48% hits; in the data active = activation above about 15%;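 note: untransfected CHO-K1 host cells lacking M1 receptor as counterscreen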
# M4 ag: agonists of human muscarinic M4 receptor (CHRM4); CHO-K1 hM4/Gqi5, Fluo-8 calcium fluorescence; vehicle 0%, full acetylcholine response 100%; activation, % at 3 µM; P08173; 360,000 compounds, 0.14% hits;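 active = activation above the run mean over all test wells plus 3 SD, cut at about 32% in these data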;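 note: peak over basal fluorescence ratio per well then scaled between controls; 0% = DMSO wells and 100% = acetylcholine at EC100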
# Target sequence (P08173 whole entry, looked up): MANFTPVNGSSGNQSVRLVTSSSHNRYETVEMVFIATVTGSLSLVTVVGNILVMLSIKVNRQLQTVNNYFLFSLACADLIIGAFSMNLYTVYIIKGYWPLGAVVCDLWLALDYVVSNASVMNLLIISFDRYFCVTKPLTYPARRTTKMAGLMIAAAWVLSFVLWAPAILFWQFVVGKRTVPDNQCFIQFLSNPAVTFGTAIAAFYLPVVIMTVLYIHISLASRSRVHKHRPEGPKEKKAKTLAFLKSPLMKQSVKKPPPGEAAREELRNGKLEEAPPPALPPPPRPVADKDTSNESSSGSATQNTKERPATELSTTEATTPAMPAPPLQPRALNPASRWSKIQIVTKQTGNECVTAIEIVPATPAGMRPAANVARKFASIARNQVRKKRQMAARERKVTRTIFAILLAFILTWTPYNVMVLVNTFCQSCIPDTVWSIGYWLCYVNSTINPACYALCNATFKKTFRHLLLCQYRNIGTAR
# CHO-K1 Ca antag: counter-screen for M1 antagonists: effect in parental CHO-K1 cells; 360,000 compounds, 0.6% hits; inhibition, % at 3 µM; ATP-induced calcium, Fluo-8 fluorescence; AID 602250;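 active = inhibition above a per-plate cutoff, the plate's mean sample inhibition plus 3 SD, cut at about 24% in these data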;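 note: 0% = DMSO plus EC80 ATP and 100% = DMSO alone without ATP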
# M4 antag: CHRM4 antagonism in calcium assay; P08173; CHO-hM4 cells, ACh EC80, Fluo-8 calcium fluorescence; inhibition, % at 3 µM; 360,000 compounds, 0.73% hits; AID 624125;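 active = inhibition above its plate's cutoff, the mean inhibition of sample wells plus 3 SD, cut at about 27% in these data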;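 note: 0% = acetylcholine EC80 with DMSO and 100% = DMSO without agonist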
# CHO-K1 Ca PAM: M1 PAM counterscreen hit in parental CHO-K1 cells; AID 602247; 360,000 compounds, 0.02% hits; activation, % at 3 µM; ATP EC20, Fluo-8 calcium fluorescence; 0% at ATP EC20, 100% at ATP max;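 active = activation above the run cutoff, the mean activation of all test compounds plus 3 SD, cut at about 40% in these data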;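 note: peak over basal fluorescence ratio in a 140 s read after ATP addition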
# CHRM4 PAM: potentiates acetylcholine response at human M4 receptor; CHO-K1 hM4/Gqi5, Fluo-8 calcium fluorescence, ACh EC20; 0% = ACh EC20, 100% = maximal ACh; activation, % at 3 µM; 360,000 compounds, 0.4% hits; AID 624126;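 active = activation above its plate's cutoff, the mean activation of sample wells plus 3 SD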
# The depositor's hits bear a star. Shown are actives, neighbours in structure and some others; about 2% of the full set was active somewhere.
SMILES,CHO-K1 Ca ag,M4 ag,CHO-K1 Ca antag,M4 antag,CHO-K1 Ca PAM,CHRM4 PAM
COc1ccc(-c2nc3c(-c4ccc(F)cc4)cnn3cc2C)cc1F,0,0,-16,0,-5,-2
Cc1nn(CCOc2ccccc2)c(=O)n1-c1c(F)cccc1F,0,2,-10,31*,5,32*
Cc1nnc(SCc2cc(=O)n3[nH]cnc3n2)s1,0,0,25*,8,-7,-5
COC(=O)c1ccc(CN2CCC(Oc3ccc(C(=O)N4CCCCC4)cc3)CC2)cc1,4,3,-9,62*,22,-16
O=C(Oc1cccc(Nc2ncnc3ccccc23)c1)c1ccccc1Cl,8,15,25*,34*,1,-14
CCOc1cc(-c2nc3ccccn3c2NCC2CCCO2)ccc1O (centres undefined),5,22,15,30*,7,-25
COC(=O)c1sccc1S(=O)(=O)Nc1ccc(C(O)(C(F)(F)F)C(F)(F)F)cc1,61*,133*,8,63*,3,-17
COc1ccc(NS(=O)(=O)c2cccc(C(=O)NCC(c3ccccc3)N(C)C)c2)cc1 (centres undefined),3,3,3,0,6,-4
COc1c(O)cc2c(c1O)C1OC(CO)C(O)C(O)C1OC2=O (centres undefined),0,7,28*,-36,-13,7
COc1ccc(N2CCN(c3cc(C)c4ccccc4n3)CC2)cc1,2,8,1,-12,5,6
COc1ccc(NC(=O)CCC(=O)OCc2ccc([N+](=O)[O-])cc2)cc1,0,2,8,4,-3,-4
CCCC(=O)N1CCN(c2nc3ccc(CC)cc3s2)CC1,3,5,-1,0,1,15
COc1cc(C)ccc1OCc1cc(C(=O)NC(c2ccccn2)C(F)(F)F)no1 (centres undefined),0,-1,35*,-14,-12,1
COCCN(C(=O)CCC(=O)Nc1cc(C)on1)C(C(=O)NC1CCCC1)c1ccccc1F (centres undefined),0,0,-3,75*,-3,-20
Cc1ccc(C(=O)C(C)OC(=O)Cc2c[nH]c3ccccc23)cc1 (centres undefined),0,0,1,-3,-2,2
CC(Nc1ccc2c(c1)OCCO2)C(=O)N1CCc2ccccc21 (centres undefined),1,2,2,1,3,-1
OC1(CC#CCN2CCCCC2)c2ccccc2-c2ccccc21,1,0,-11,10,22,-35
CCOc1ccc(-c2c(=O)n(OCc3ccc([N+](=O)[O-])cc3)c3ccccc3[n+]2[O-])c(OCC)c1,20*,0,5,8,14,2
COc1ccccc1CNC(=O)c1ccccc1OCc1ccc(F)cc1,42*,1,-10,3,44*,-10
CCOc1ccc2nc(NS(=O)(=O)c3ccc4c(c3)n(C)c(=O)n4C)sc2c1,0,1,26*,1,9,2
CC(=O)N1CCc2cc(S(=O)(=O)N3CCc4ccccc43)ccc21,15*,14,9,-16,1,-4
Cc1ccc(S(=O)(=O)n2c(N)nc3ccccc32)cc1,2,3,-20,86*,16,-18
CCOC(=O)c1ccc(Nc2ncnc3nc[nH]c23)cc1,3,9,-9,-20,17,3
Cc1ccc(F)c(CNC(=O)C2CCC(=O)N(CCCN3CCCC3=O)C2)c1F (centres undefined),0,2,9,7,-4,-10
O=C(CN1CCN(Cc2ccc3c(c2)OCO3)CC1)Nc1ccc2[nH]c(=O)[nH]c2c1,2,0,-15,-3,16,16*
SMILES,CHO-K1 Ca ag,M4 ag,CHO-K1 Ca antag,M4 antag,CHO-K1 Ca PAM,CHRM4 PAM
CC(=O)c1ccc(OCC(=O)OCC(=O)Nc2sccc2C(N)=O)cc1,17*,22,9,12,-10,-4
Cc1ccc(CNC(=O)c2ccc(N3CCCC3=O)cc2)cc1,0,1,10,13,-13,2
COc1cccc(NC(=S)NNC(=O)C(C)n2nc(C)c([N+](=O)[O-])c2C)c1 (centres undefined),0,1,9,3,-8,-5
CC(=O)NCCc1ccc(S(=O)(=O)N2CCN(c3nc(-c4ccccc4)c(C)s3)CC2)cc1,2,4,-9,-5,16,2
COc1ccc(C(CC(=O)Nc2nccs2)C(C)C)cc1 (centres undefined),19*,8,3,2,3,-6
CCCOc1c(Cl)cc(C(=O)NC)cc1OC,0,2,-9,-8,-13,2
COc1cc(-c2noc(C)c2-c2ccc(N(C)C)nc2)cc(OC)c1OC,32*,36*,-8,-3,13,-7
Cc1cc(N2CCN(c3ccccc3)CC2)nc2ccccc12,24*,4,-10,-7,22,-5
Cc1cc(C)c2c(n1)sc1c(N3CCCCC3)ncnc12,1,2,-2,-9,7,23*
C=CCc1ccc(OCC(O)CN2CCc3ccccc3C2)c(OC)c1 (centres undefined),0,4,10,-3,-14,-7
O=C(Cc1ccc(Br)cc1)OCC(=O)c1ccc2c(c1)OCCO2,2,4,-16,-14,21,30*
Cc1ccc(S(=O)(=O)Nc2ccc(C(=O)N3CCCC3)cc2)cc1,2,1,-7,1,13,4
COc1cc2c(cc1CNC[C@H]1O[C@@H](n3ccc(N)nc3=O)[C@H](O)[C@@H]1O)OCO2,0,1,-6,-14,18,0
Cc1ccc(NC(=O)C2CCN(S(=O)(=O)c3c(C)n[nH]c3C)CC2)c(C)c1,1,1,-4,-14,-8,1
CCc1c(C2(O)CCCCC2)[nH]c2cc(C(F)(F)F)ccc12,0,1,-31,42*,35,-16
COCC1CCCCN1C(=O)c1cc(COc2ccc3ncccc3c2)on1 (centres undefined),20*,32*,33*,34*,-24,-12
CCC(=O)Oc1ccc(NC(=O)c2ccco2)cc1,1,1,-14,-8,0,-2
CCCCCCCCCC[n+]1cccc(C(=O)N(CC)CC)c1,0,0,-3,44*,9,-17
COc1ccc(-n2nc([N+](=O)[O-])c(=NCc3cccnc3)n2O)cc1,2,1,-6,12,13,-6
O=C(Cn1cc(COc2c(F)c(F)c(Br)c(F)c2F)nn1)c1ccc(O)cc1,2,3,-6,-6,25,2
